Records with an inconclusive call do not appear. Values without a mark were called inactive. Active and inactive are the calls of the source. Calls follow the shape of the dose curve; as a rule, active = well fitted curve in the direction sought with a large enough effect; inconclusive = small, poorly fitted or top-dose-only effect, or another doubt; inactive = no such curve, though single readings can be large; an effect the other way counts as inactive or inconclusive.

For one assay, the system named is MKL-1. The assay can be described thus: qHTS assay to identify novel small-molecules to repurpose for Merkel cell carcinoma treatment (AID 1296009). Also: nearly all actives have a fitted effect of over 60% in size. The following applies: MCC and control cell lines, CellTiter-Glo viability, 72 h; series mostly up to 46 µM. The gist of the method:
(§1)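 Viability readout: ATP luminescence (CellTiter-Glo) after 72 hr drug exposure at 37 degree celsius. Dose-response format was 8 points for NPC and 11 points for MIPE; data normalized to in-plate controls.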
For orientation: qHTS replaces the single test concentration by a dilution series.

The next assay deals with MKL-2. The assay is described as above. Conditions: MCC and control cell lines, CellTiter-Glo viability, 72 h; series mostly up to 46 µM. The gist of the method: as §1
Another assay has as its system WaGa. The assay is described as above. The following applies: MCC and control cell lines, CellTiter-Glo viability, 72 h; series mostly up to 46 µM. A digest of the protocol: as §1
For orientation: In ATP-based viability assays light output follows the ATP content of the culture.

In a further assay the test system is UISO. Described as above. The following applies: MCC and control cell lines, CellTiter-Glo viability, 72 h; series mostly up to 46 µM. A digest of the protocol: as §1
Assay [1] is described as follows: Drug repurposing screens with cells derived from glioblastoma tumor samples (AID 1345199). Also: nearly all actives have a fitted effect of over 40% in size. The following applies: GBM patient neurospheres viability, ATP luminescence, 48 h. A digest of the protocol:
(§2)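 Primary testing used CD133+ neurospheres from four GBM patients, seven concentrations, 48 h exposure and ATP-based viability; confirmation added three slower-growing patient lines.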

For a further assay, the system named is astro. The description is as above. Conditions: viability, ATP luminescence, 48 h; series mostly up to 45.9 µM. The gist of the method: as §2
The subject of the next assay is C33A. The assay can be described thus: Primary qHTS to identify gynecologic anti-cancer compounds using libraries of approved drugs and bioactive compounds (AID 1345084). Also: nearly all actives have a fitted effect of over 55% in size. Conditions: Gynecologic cancer cell panel viability, ATPlite luminescence, 48 h; series mostly up to 57.5 µM. The gist of the method:
(§3)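 Cells, 1,000 per well, plated 16 h, then exposed 48 h at 37 C to compounds. Viability by ATPlite luminescence after 15 min at room temperature.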

Another assay concerns CASKI. The assay is described as above. The following applies: Gynecologic cancer cell panel viability, ATPlite luminescence, 48 h; series mostly up to 57.5 µM. A digest of the protocol: as §3
Another assay relates to Es-2. The description is as above. The following applies: Gynecologic cancer cell panel viability, ATPlite luminescence, 48 h; series mostly up to 57.5 µM. A digest of the protocol:
as §3

Another assay concerns HeLa. The description is as above. The following applies: Gynecologic cancer cell panel viability, ATPlite luminescence, 48 h; series mostly up to 57.5 µM. The gist of the method: as §3
The subject of the next assay is Hek293T. Described as above. Conditions: Gynecologic cancer cell panel viability, ATPlite luminescence, 48 h, control line for the selectivity index; series mostly up to 57.5 µM. The gist of the method:
as §3

Another assay deals with JEG-3. The description is as above. Conditions: Gynecologic cancer cell panel viability, ATPlite luminescence, 48 h; series mostly up to 57.5 µM. The gist of the method: as §3
Another assay deals with PA-1. The description is as above. The following applies: Gynecologic cancer cell panel viability, ATPlite luminescence, 48 h; series mostly up to 57.5 µM. A digest of the protocol:
as §3

For another assay, the system named is SKOV3. The assay is described as above. Conditions: Gynecologic cancer cell panel viability, ATPlite luminescence, 48 h; series mostly up to 57.5 µM. A digest of the protocol:
as §3

A further assay has as its system Tov-21-G. The description is as above. The following applies: Gynecologic cancer cell panel viability, ATPlite luminescence, 48 h; series mostly up to 57.5 µM. A digest of the protocol: as §3
In another assay the test system is Tov112D. The assay is described as above. Conditions: Gynecologic cancer cell panel viability, ATPlite luminescence, 48 h; series mostly up to 57.5 µM. The gist of the method: as §3
In a further assay the test system is CAOV3. The assay is described as above. The following applies: Gynecologic cancer cell panel viability, ATPlite luminescence, 48 h; series mostly up to 57.5 µM. A digest of the protocol: as §3
In the next assay the test system is OV90. Described as above. Conditions: Gynecologic cancer cell panel viability, ATPlite luminescence, 48 h; series mostly up to 57.5 µM. A digest of the protocol:
as §3

[2] abbreviates: at 45.9 µM (top of the series), tumour line B.
Setting [3] is: at 45.9 µM (top of the series), tumour line D.
[4] abbreviates: at 46.1 µM (top of the series), tumour line C.
% is scaled to controls: 0 for no effect and ±100 for the full control effect; potency is read from the fitted curve at half-maximal effect.

For `CNC(=O)c1cc(COc2nnc(Nc3ccc(Cl)cc3)c3ccoc23)ccn1`, the Potency entry in the assay with MKL-1, in the assay on MKL-2 and in the assay with WaGa was “inactive” in each case.

`Cc1ccc(C(=O)N(CCCN)[C@@H](c2oc3cc(Cl)ccc3c(=O)c2Cc2ccccc2)C(C)C)cc1`: the Potency entry with MKL-1 and with WaGa was “inactive” throughout. For the same compound, the Potency in the assay on MKL-2 is 8.33 µM (active).

Turning to `CN[C@@H]1CN(c2ccc3c(=O)c(C(=O)O)cn(-c4nccs4)c3n2)C[C@@H]1OC`, the Potency in the assay with MKL-1 was 1.82 µM (active); in the assay on MKL-2, 3.23 µM (active); in the assay on WaGa, 1.15 µM (active).

Turning to `O=C1Nc2ccc(I)cc2C1=Cc1cc(Br)c(O)c(Br)c1`, the Potency result with MKL-1, in the assay with MKL-2 and with WaGa was “inactive” in each case.

For the compound `COc1cc2c(cc1OC)CC(=O)N(CCCN(C)C[C@H]1Cc3cc(OC)c(OC)cc31)CC2`, the Potency result in the assay on MKL-1, in the assay on MKL-2, with UISO, with WaGa and with astro was “inactive” in each case. Further, the activity, negative = cell killing in assay [1] (setting [2]) is -14.4%; in [1] (setting [3]), -19.2%; in assay [1] (setting [4]), -34%. The Potency in [1] (tumour line A) was 11.2 µM (active).

`Nc1ccn([C@@H]2O[C@H](CO)[C@@H](O)[C@H]2O)c(=O)n1`: the Potency with MKL-1 was 9.35 µM (active); in the assay with WaGa, 0.132 µM (active). Besides, the Potency result with MKL-2 is “inactive”.

Take `Cc1ccc(NC(=O)c2cccc(N(C)C)c2)cc1NC(=O)c1ccc(O)cc1`: the Potency in the assay with MKL-1 was 8.33 µM (active); with MKL-2 it was 2.96 µM (active); in the assay on WaGa, 8.33 µM (active).

As to `O=C(O)Cc1cccc(OCCCN(Cc2cccc(C(F)(F)F)c2Cl)CC(c2ccccc2)c2ccccc2)c1`, the Potency entry in the assay on MKL-1, in the assay on MKL-2 and in the assay on WaGa was “inactive” each time.

Consider `COc1nccc(-c2c(-c3ccc(F)cc3)ncn2C2CCC(O)CC2)n1` (configuration not stated), for which the Potency entry with MKL-1, in the assay on MKL-2, in the assay with UISO, with C33A, with CASKI and in the assay on Es-2 was “inactive” in each case. Besides, the Potency result in the assay on HeLa, in the assay with Hek293T, in the assay on JEG-3, with PA-1, with SKOV3 and in the assay with Tov-21-G was “inactive” in each case. In addition, the Potency result in the assay on Tov112D was “inactive”.

As to `Cc1c(C(=O)Nc2ccc(N3C[C@@H](C)O[C@@H](C)C3)nc2)cccc1-c1ccc(OC(F)(F)F)cc1`, the Potency result in the assay with MKL-1, in the assay with MKL-2, in the assay on WaGa, in the assay on C33A, in the assay on CAOV3 and with CASKI was “inactive” throughout. For the same compound, the Potency entry in the assay on Es-2, with HeLa, in the assay on Hek293T, in the assay with JEG-3, in the assay on OV90 and in the assay on SKOV3 was “inactive” each time. Besides, the Potency entry in the assay with Tov-21-G and with Tov112D was “inactive” in each case.

Take `N#CC1(c2cccc(C(=O)Nc3cc(Oc4ccc5nc(NC(=O)C6CC6)sc5n4)ccc3F)c2Cl)CC1`: the Potency entry in the assay on MKL-1, with MKL-2, in the assay on C33A, in the assay with HeLa and in the assay on JEG-3 was “inactive” in each case. In addition, the Potency in the assay on CAOV3 was 11.2 µM (active); in the assay with PA-1, 10 µM (active); in the assay on SKOV3, 20 µM (active); with Tov-21-G, 3.98 µM (active); in the assay with Tov112D it was 5.62 µM (active).

Regarding `CC[C@H](C)C(=O)O[C@H]1C[C@H](O)C=C2C=C[C@H](C)[C@H](CC[C@@H](O)C[C@@H](O)CC(=O)O)[C@H]21`, the Potency entry with MKL-1, in the assay with MKL-2, in the assay with UISO, with WaGa and with astro was “inactive” each time.

In the case of `CNC(=O)[C@H](CC1=CN=C2C=CCC=C12)NC(=O)[C@@H](CC(=O)NO)CC(C)C`, the values for the Potency in the assay on MKL-1, in the assay on MKL-2 and in the assay on WaGa were 0.296 µM (active), 0.264 µM (active) and 0.296 µM (active), respectively.

On to `CC1=C(C(=O)Nc2cc3cn[nH]c3cc2F)C(c2ccc(C(F)(F)F)cc2)CC(=O)N1` (configuration not stated), for which the Potency result in the assay with MKL-1, in the assay on MKL-2, in the assay with UISO, in the assay with C33A, in the assay with CAOV3 and with CASKI was “inactive” each time. In addition, the Potency entry in the assay with Es-2, with HeLa, with Hek293T, in the assay with JEG-3, with OV90 and in the assay on PA-1 was “inactive” each time. Besides, the Potency result in the assay on SKOV3, with Tov-21-G and in the assay on Tov112D was “inactive” each time.

In the case of `CN(C)CC[C@H](CSc1ccccc1)Nc1ccc(S(=O)(=O)NC(=O)c2ccc(N3CCN(Cc4ccccc4-c4ccc(Cl)cc4)CC3)cc2)cc1[N+](=O)[O-]`, the Potency in the assay with MKL-1 is 1.18 µM (active); in the assay on MKL-2, 0.235 µM (active); in the assay on WaGa it was 0.264 µM (active).

As to `CC(C)(CO)[C@@H](O)C(=O)NCCC(=O)O`, the Potency result in the assay with MKL-1, in the assay on MKL-2, with UISO, in the assay with WaGa and with astro was “inactive” throughout. For the same compound, the activity, negative = cell killing was 1.18% in assay [1] (setting [2]), -3.38% in [1] (setting [3]) and -2.72% in [1] (setting [4]).

As for `CC(C)N(CCCNC(=O)Nc1ccc(C(C)(C)C)cc1)C[C@H]1O[C@@H](n2cc(Br)c3c(N)ncnc32)[C@H](O)[C@H]1O`, the Potency entry in the assay with MKL-1, in the assay on MKL-2 and in the assay with WaGa was “inactive” throughout.

Turning to `CCCCc1ccc(NS(=O)(=O)c2ccc(C)c(C(=O)N3CCN(c4cccc(C)c4C)CC3)c2)cc1`, the Potency entry in the assay on MKL-1, in the assay on MKL-2 and in the assay on WaGa was “inactive” throughout.

Take `Nc1ncnc2c1c(-c1cccc(OCc3ccccc3)c1)cn2C1CC(CN2CCC2)C1` (configuration not stated): the Potency result in the assay with MKL-1, in the assay on MKL-2 and in the assay on WaGa was “inactive” each time. Also, the Potency with CASKI was 28.2 µM (active); in the assay on Hek293T, 14.1 µM (active); in the assay on OV90, 22.4 µM (active); in the assay with PA-1, 14.1 µM (active); in the assay with Tov-21-G, 35.5 µM (active).

With `O=C(O)c1nc(=O)[nH]c(=O)[nH]1`, the Potency result in the assay on MKL-1, in the assay with MKL-2, with UISO, in the assay with WaGa and in the assay with astro was “inactive” in each case. The activity, negative = cell killing in assay [1] (setting [2]) is 0.794%; in assay [1] (setting [3]), 6.49%; in [1] (at 46 µM (top of the series), tumour line A), -9.41%; in [1] (setting [4]), -6.32%.

For the compound `C=CCc1cccc(C=NNC(=O)CN2CCN(Cc3ccccc3)CC2)c1O`, the Potency with MKL-1 was 9.35 µM (active); with MKL-2 it was 16.6 µM (active); in the assay on WaGa it was 16.6 µM (active).
